Screening data: PubChem, National Center for Advancing Translational Sciences (NCATS)
Sampled rows, rich in hits. Any-hit rate of the full collection: about 7.4%.
ELG1 genotoxic = inducers of genotoxicity in HEK293T ELG1-luciferase cells; HEK293T ELG1-luciferase reporter, luminescence, 16 h; Potency, µM (top dose mostly 46 µM), for inactives: at the top dose activity change, positive = activation, hits mostly activators; actives 1.3% (n = 330,000); note: % of control where 0% means no effect; nearly all actives have a fitted effect of over 60% in size
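Genotoxic stress is detected as increased luminescence from luciferase-tagged ELG1 in HEK293T cells, measured with ONE-Glo after a 16 hr treatment at 37 °C.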
NPC1 promoter act = NPC1 promoter activation. Potency, µM (top dose mostly 9.22 µM), for inactives: at the highest dose activation, usual class: activators. AID 485313. actives 2.4% (n = 320,000). Huh7 NPC1 promoter luciferase reporter, 24 h; note: % of control where 0% means no effect; nearly all actives have a fitted effect of over 60% in size
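Luminescence read-out of NPC1 promoter-driven luciferase in stably transfected Huh7 cells; compounds delivered in DMSO and left 24 h at 37C, 5% CO2, qHTS titration format.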
FLuc modulator = counter-screen for miR-21 project: firefly luciferase inhibitors or activators; P08659; Potency, µM (highest dose often 57.5 µM), for the others: top-dose activity change, negative = inhibition, actives largely listed as inhibitors; actives 6.9% (n = 360,000); purified FLuc, Km substrates, luminescence inhibition;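 note: plate controls were vehicle for no effect and reference inhibitor for full effect; nearly all actives have a fitted effect of over 55% in size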
Target sequence (P08659 whole entry, looked up): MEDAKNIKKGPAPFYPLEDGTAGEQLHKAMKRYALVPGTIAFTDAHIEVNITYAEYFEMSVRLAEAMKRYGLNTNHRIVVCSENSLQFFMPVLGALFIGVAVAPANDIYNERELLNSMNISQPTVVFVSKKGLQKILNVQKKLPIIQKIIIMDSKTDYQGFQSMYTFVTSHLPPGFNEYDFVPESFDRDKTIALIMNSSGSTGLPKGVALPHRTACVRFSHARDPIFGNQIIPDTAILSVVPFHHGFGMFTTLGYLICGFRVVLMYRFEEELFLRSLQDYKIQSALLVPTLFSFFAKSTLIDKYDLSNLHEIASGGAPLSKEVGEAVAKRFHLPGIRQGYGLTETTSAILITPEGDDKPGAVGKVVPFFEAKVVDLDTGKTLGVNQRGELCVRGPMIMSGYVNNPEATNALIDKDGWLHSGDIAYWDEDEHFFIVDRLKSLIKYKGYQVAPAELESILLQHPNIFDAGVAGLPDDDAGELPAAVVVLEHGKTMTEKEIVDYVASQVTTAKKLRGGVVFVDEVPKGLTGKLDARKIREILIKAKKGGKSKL
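Purified P. pyralis luciferase, 10 nM final, with Km-level 10 uM D-luciferin and 10 uM ATP in 50 mM Tris acetate pH 7.5, 10 mM Mg acetate, 0.01% Tween-20, 0.05% BSA; 6-point qHTS titration about 60 µM downward; luminescence read.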
Rab9 prom act = Rab9 promoter activation; Potency, µM (doses to about 9.22 µM), for inactives: at the top dose activation, negative = inhibition, hits mostly activators; AID 485297; actives 2.8% (n = 320,000); Huh7 Rab9 promoter-luciferase reporter, luminescence, 24 h; note: % of control where 0% means no effect; nearly all actives have a fitted effect of over 60% in size
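Luciferase signal after 10 min detection reagent at ambient indicates Rab9 promoter upregulation; stably transfected Huh7 cells were treated 24 h with compound in DMSO at 37 °C, 5% CO2.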
SMN2 splice enh = enhancers of SMN2 splice variant expression | HEK293 SMN2-luciferase splicing reporter, luminescence, 30-36 h | Potency, µM (series often up to 46.1 µM), for inactives: top-dose activity change, positive = activation, most hits filed as activators | actives 2.8% (n = 210,000); note: % of control where 0% means no effect; nearly all actives have a fitted effect of over 55% in size
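HEK293 cells carry an SMN2 minigene-luciferase reporter in which exon 7 inclusion puts luciferase in frame. Cells were seeded at 2000 cells/well, attached for 10-12 hours, then exposed to compounds for 30-36 hours at 37C before ONE-Glo luminescence.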
The depositor's hits bear a star; u = inconclusive; x = no result given; [ ] = another dose, or the depositor's remark. Calls come from the whole dose curve; as a rule, active = well fitted curve in the direction sought with a large enough effect; inconclusive = small, poorly fitted or top-dose-only effect, or another doubt; inactive = no such curve, though single readings can be large; an effect the other way counts as inactive or inconclusive. Potency is the fitted concentration of half-maximal effect.

SMILES | ELG1 genotoxic | NPC1 promoter act | FLuc modulator | Rab9 prom act | SMN2 splice enh
CCCC1CCC(c2nc(-c3cccnc3)no2)CC1 (centres undefined) | 15% | 24% | 24µM* | u | -3%
Fc1ccccc1Cn1nnc(-c2ccc3c(c2)OCO3)n1 | u | 2µM* | 2.1µM* | 1.1µM* | 13µM*
O=C(NC(=S)Nc1ccccc1Cl)c1ccco1 | 4% | u | 9.5µM* | u | x
CC1Cc2ccccc2N1C(=O)Cn1c(=O)oc2cc(S(=O)(=O)N3CCCCC3)ccc21 (centres undefined) | 0% | 7% | 1% | 2% | -27%
COc1ccc(OC)c(/C=N/NC(=O)c2[nH]ncc2Br)c1 | 1% | 3% | -10% | 7% | x
COc1ccc(-c2nnc(-c3ccccc3O)o2)cc1 | u | u | 2.4µM* | u | x
CCOC(=O)C1CCCCN1S(=O)(=O)c1csc(C(N)=O)c1 (centres undefined) | x | x | -7% | x | x
O=C(CN1C(=O)NC2(CCCCC2)C1=O)NCc1ccc2c(c1)OCO2 | -2% | -1% | -4% | 3% | 24%
N/C(=N\OC(=O)/C=C/c1ccccc1Cl)c1ccncc1 | 6% | 1.3µM* | 0.85µM* | 0.71µM* | 1.4µM*
Cc1nnc(SCc2ccccc2Cl)c2cc3occc3n12 | x | x | 17µM* | x | x
CCc1nnc(NC(=O)c2cccc(OC)c2)s1 | u | 3.2µM* | 8.5µM* | 3.2µM* | 16µM*
Cc1cccc2c3nc4ccccc4nc3n(C)c12 | 5% | 1.4µM* | 2.4µM* | 4.5µM* | x
Cc1nc(C)c(-c2csc(NCc3ccco3)n2)s1 | 13µM* | 29% | 15µM* | u | u
COc1ccccc1OCC(=O)Nc1cccc(-c2nnc(-c3ccco3)o2)c1 | -7% | 29% | 12µM* | 15% | 18µM*
COC(=O)C(Cc1c[nH]c2ccccc12)NC(=O)COc1ccc(Cl)cc1Cl (centres undefined) | x | x | u | x | -71%
Cc1ccc(OCCOc2ccc(Cl)cc2Cl)c([N+](=O)[O-])n1 | u | u | 17µM* | 27% | -14%[1.84 µM]
O=S(=O)(NCC1(N2CCOCC2)CCCCC1)c1ccc(Cl)cc1C(F)(F)F | -4% | 2% | 6% | -6% | x
CN(C)c1ccc(NC(=O)c2ccc(N3CCOCC3)nc2)cc1 | 22% | 22% | 15µM* | 16% | x
COc1ccc(-c2cc3nc4ccccc4n3c(N)c2C#N)cc1 | 14% | 1.8µM* | u | 2µM* | x
Cn1c(SCC(=O)NCC2CCCO2)nnc1-c1ccc(Cl)cc1 (centres undefined) | -1% | -5% | -1% | 0% | x
COc1ccc(/C=C/C(=O)Oc2ccc(C)cc2)cc1 | -1% | -3% | 12µM* | 10% | x
COc1cc([N+](=O)[O-])ccc1NC(=S)NNC(=O)CCC(=O)Nc1ccccc1Cl | 9.2µM* | u | u | u | x
CCn1nc(NC(=O)c2ccncc2)c2cc3cc(C)ccc3nc21 | -3% | -1% | 17µM* | 1% | 32µM*
O=C(Nc1cccc(C(=O)O)c1)/C(=C\c1ccc(F)cc1)NC(=O)c1ccco1 | 9% | 17% | 1% | 15% | x
O=C(CN1C(=O)NC2(CCc3ccccc32)C1=O)NCc1ccc(F)cc1 (centres undefined) | -1% | -4% | 3% | -1% | x
SMILES | ELG1 genotoxic | NPC1 promoter act | FLuc modulator | Rab9 prom act | SMN2 splice enh
COc1ccc(-n2nc([N+](=O)[O-])c(=NCc3ccco3)n2O)cc1 | u | 3.5µM* | u | 1.4µM* | x
CC(C)C(=O)Nc1nnc(SCC(=O)Nc2ccc3c(c2)OCO3)s1 | -1% | -5% | 4% | -1% | 4%
Cc1nonc1CN(C)C(=O)c1cc(COc2ccc(F)cc2Cl)on1 | 9% | 27% | u | 19% | x
O=C(Nc1nc2ccsc2c(=O)s1)c1ccc(Cl)cc1 | u | 0.25µM* | 0.21µM* | 0.1µM* | x
Cc1ccc(N(Cc2cccs2)C(=O)c2ccc(OC(C)C)cc2)cc1 | x | x | -17% | x | x
CCOC(=O)N1CCc2c(sc3c2C(=O)NC(c2ccc(N(C)C)cc2)N3)C1 (centres undefined) | x | x | -11% | x | -6%
O=C(Nc1ccccc1C(=O)O)c1ccc(NC(=O)c2ccc(Br)o2)cc1 | -7% | 0% | u | 0% | 3%
Cc1cc(C)n(-c2nc3cc(Cl)ccc3nc2N2CCN(c3ccccc3F)CC2)n1 | x | x | -12% | x | x
CC(/C=N/N1CCN(c2ccccc2)CC1)=C\c1ccccc1 | 2% | u | -1% | 27% | 14%
Cc1nc(-c2cccc(NC(=O)c3ccc(-n4cccn4)cc3)c2)cs1 | -3% | -1% | 6.7µM* | -7% | x
CC(=O)Nc1cccc(Oc2ccc3c(c2)C(=O)NC3=O)c1 | u | 19% | 11µM* | 21% | x
O=C(O)c1ccc(Nc2nc(-c3cccnc3)cs2)cc1 | 8% | u | 5.4µM* | u | x
CC(=O)c1c(C)oc2c(Br)cc(NS(=O)(=O)c3ccc(Br)cc3)cc12 | x | x | -7% | x | x
CCc1ccc(NC(=O)/C(C#N)=C/c2cn(CC(=O)O)c3ccccc23)cc1 | 0% | 0% | u | 2% | 4%
O=C(Nc1ccccc1C(=O)O)c1ccc2c(c1)C(=O)N(c1cccc([N+](=O)[O-])c1)C2=O | 0% | 1% | 27µM* | -7% | x
Cc1cc2nc(CCN(C(=S)NCC(C)C)C3CCCC3)[nH]c2cc1C | -13% | -1% | 2% | 0% | -28%
CC(=O)[C@]1(O)CCC2C3C=C(Cl)C4=CC(=O)C5CC5[C@@]4(C)C3CC[C@]21C (some centres undefined) | x | x | x | x | 0%
CN(CC(=O)NCCCc1ccccc1)S(=O)(=O)c1ccc(Br)cc1 | -7% | 1% | -2% | -9% | x
O=C(NCCc1ccccc1)c1ccc(Cl)nc1 | u | 4µM* | 12µM* | 2µM* | 11µM*
Cc1ccc2nc(NC(=O)CCCC(=O)O)sc2c1 | -10% | -30% | 5.4µM* | -41% | -8%
Fc1ccc(-n2ncc3c(Nc4ccc5c(c4)OCCO5)ncnc32)cc1 | x | x | 17µM* | x | x
Cc1nc2sc(C(N)=O)c(N)c2c2c1CCCC2 | -18% | u | 12µM* | 10% | x
CCOc1ccccc1CSc1nc2ccccc2[nH]1 | -1% | -1% | u | -4% | -8%
CCn1c(-c2cc(-c3ccccc3OC)nc3ccccc23)n[nH]c1=S | -8% | -1% | 1% | 0% | 20%
COc1ccc(OC)c(/C=N\NC(=O)c2cc3c(ccc4ccccc43)o2)c1 | -9% | 2% | -14% | 4% | x
SMILES | ELG1 genotoxic | NPC1 promoter act | FLuc modulator | Rab9 prom act | SMN2 splice enh
O=C(N/N=C/c1ccccc1OCC(=O)N1CCCC1)C(=O)Nc1ccccc1F | 11% | 1% | 9.5µM* | -4% | 12%
Cc1ccc(NC(=O)c2cnccn2)nc1 | 0% | 23% | 9.5µM* | 10% | x
COc1cccc(/C=N/NC(=O)Cn2nc(C)c([N+](=O)[O-])c2C)c1O | 12% | -19% | 1% | -15% | x
O=C(NNC(=O)c1cc(Cl)ccc1O)c1cccs1 | 9% | 26% | 21µM* | 25% | x
CCc1ccc2oc(-c3cc(N)ccc3O)nc2c1 | 22% | 3.2µM* | 0.34µM* | 4.5µM* | 25µM*
CC1=NN(c2ccccc2)C(=O)C1C(=O)c1ccccc1 (centres undefined) | -5% | -1% | -13% | -3% | -4%
CN1C(=O)C2(Oc3ccccc3C3CC(c4ccccc4)=NN32)c2ccccc21 (centres undefined) | 0% | 3% | u | -12% | 11%
